The whole screen tested about 640,000 compounds, of which about 9,300 (1.5%) were called active. Cut-off read from the data, not from the text of the source: active = inhibition above about 32%; inactive = the rest. Many of the other results were omitted from the sample, so actives are more common in it than they were.

The assay is described as follows: TEAD-YAP interaction inhibition, primary screen, TEAD-YAP interaction inhibitor project, luminescence, HEK-TIYL cells (AID 1259422).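 Note: 0% = median of test compound wells and 100% = reference inhibitor wells.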 The following applies: TEAD-Gal4/YAP UAS-luciferase luminescence, at 9.12 µM, stronger effect = higher value.
The term inhibition denotes the drop in the measured response relative to a control, in per cent. In the case of `O=C(Nc1nc2c(s1)CN(Cc1ccccc1)CC2)c1cc(Cl)ccc1Cl`, the inhibition was -2.92% (inactive). In the case of `O=C(c1ccccc1F)N1CCc2nnc(Cc3ccccc3)n2CC1`, the inhibition is 6.95% (inactive). Next, `Cc1cnc(CNc2cc(-c3cncc(-c4ccc(F)cc4)c3)nc(C)n2)cn1`: 33% (active).

For the compound `O=C1c2ccccc2OCCN1Cc1ccc(F)cc1`, the inhibition was -3.96% (inactive). Next, `CCN1C(=O)/C(=C\c2ccc(OC)cc2)SC1=S`: 6.61% (inactive). `COc1ccc(CC(=O)Nc2nnc(SCC(=O)Nc3nnc(C)s3)s2)cc1`: the inhibition was 12.5% (inactive). `CSC1=C(C#N)C(c2ccccc2[N+](=O)[O-])C2=C(CC(C)(C)CC2=O)N1` (centres undefined): the inhibition was 15.7% (inactive). With `COc1cccc(/C=N/NC(=O)/C(=C/c2ccccc2)NC(=O)c2ccccc2)c1O` the figure was 21.1% (inactive); with `COc1ccc(CCNC(=O)CSc2cn(C)c3ccccc23)cc1OC`, -1.21% (inactive); with `COc1ccccc1N1CCN(Cc2cc(=O)c(OCc3ccc(Cl)cc3)co2)CC1`, 6.69% (inactive). For the compound `CCOC(=O)C1CCN(S(=O)(=O)c2cc(Br)ccc2OCC)CC1`, the inhibition is 0.17% (inactive). For `CSCCC(=O)Nc1ccc(Cl)cc1`, the inhibition was 2.57% (inactive). Next, `COC(=O)C1=CN(Cc2ccc(F)cc2)C=C(C(=O)OC)C1c1ccc(C)s1`: 3.1% (inactive). With `Cc1ccc2nc(NCc3ccccc3)nc(-c3ccccc3)c2c1` the figure was -0.32% (inactive); with `CC(C)(CO)Nc1ncnc(N)c1[N+](=O)[O-]`, 50.6% (active); with `O=C(c1cc(Cl)ccc1Cl)N1CCN(c2ccc(F)cc2)CC1`, 10.3% (inactive). With `Cc1cc2oc(=O)cc(C)c2cc1NC(=O)COc1ccccc1` the figure was 18.6% (inactive); with `Cc1ccc(/C=C2\SC(=S)N(c3cccc(O)c3)C2=O)o1`, -1.97% (inactive).

`CC(C)n1cnc2c(NCCCN3CCCC3=O)nc(-c3csc4ccccc34)nc21`: the inhibition was 3.47% (inactive). Next, `CCC(CC)NS(=O)(=O)c1ccccc1[N+](=O)[O-]`: 12.2% (inactive); `Cc1cc(C)n(CCc2nc3c4ccccc4n(CC(N)=O)c(=O)n3n2)n1`: 4.04% (inactive); `CCC(=O)N1c2ccccc2C2=C(SC(C(=O)OC)=C(C(=O)OC)C23SC(C(=O)OC)=C(C(=O)OC)S3)C1(C)C`: 3.65% (inactive).

Turning to `COc1ccc(C(=O)N/C(=C/c2ccc(Cl)cc2)C(N)=O)cc1`, the inhibition was -2.4% (inactive).

In the case of `O=S(=O)(c1ccc2c(c1)OCCCO2)N1CCCc2ccccc21`, the inhibition was 63.8% (active). Next, `O=C(Nc1cccc2ccccc12)c1nc2c(nnn2Cc2ccc(F)cc2)c(=O)[nH]1`: -2.87% (inactive); `Cc1nc(NCCCN2CCOCC2)cc(-c2ccccn2)n1`: 5.82% (inactive). Next, `Cc1[nH]n(-c2ccc([N+](=O)[O-])cc2)c(=O)c1C=NCCN1CCN(C(=O)/C=C/c2ccccc2)CC1`: 13.1% (inactive); `COc1ccc2cc(Br)ccc2c1CC(=O)N(C)C1CCN(C)CC1`: -3.7% (inactive); `CCCN1CC=C2C(C1)C(c1cccc(C(F)(F)F)c1)C(C#N)=C(N)C2(C#N)C#N` (centres undefined): -14.9% (inactive). With `CC(=O)N1CCN(c2nc(Nc3ccccc3C(=O)c3ccccc3)nc(OC(C(F)(F)F)C(F)(F)F)n2)CC1` the figure was 10.2% (inactive); with `O=C(O)c1ccc(-n2cccc2)cc1O`, 32.4% (active); with `COc1cc(/C=C2/SC(=Nc3ccccc3Cl)NC2=O)cc(OC)c1OC`, -2.07% (inactive). As for `O=C(CNC(=O)c1ccco1)N/N=C/c1ccc(F)cc1`, the inhibition is 2.91% (inactive). In the case of `COc1ccc(N2C(=O)CSC2c2ccc(C)cc2)cc1` (centres undefined), the inhibition was 1.91% (inactive). Next, `O=C1N=c2ccccc2=C1c1[nH]c(=S)n(-c2ccccc2)c1O`: -4.63% (inactive); `CC1=C(C#N)C(c2ccc3c(c2)OCO3)C2=C(CC(C)(C)CC2=O)N1` (centres undefined): 10.8% (inactive). Next, `Cc1ccc(CC(=O)O/N=C(\N)c2ccc(Br)cc2)cc1`: -13% (inactive); `CC(C)(C)c1cc(C(=O)N/N=C/c2c(O)ccc3ccccc23)n[nH]1`: -0.43% (inactive). With `Cc1ccc(Nc2nnc(-c3cc4ccc(O)cc4oc3=O)s2)cc1` the figure was 8.37% (inactive). `CC(=O)Nc1cccc(-c2csc(C)n2)c1`: the inhibition is -2.27% (inactive).

With `COc1cccc(/C=C/C(=O)c2ccc3c(c2)OCCO3)c1`, the inhibition was -34.3% (inactive). Next, `CCN(CC)C1CCN(C(=O)c2cc(COc3ccc4ncccc4c3)on2)C1` (centres undefined): 14.7% (inactive); `O=C(c1cc(-c2ccc(O)cc2)on1)N1CCOCC1`: 50.7% (active).

On to `Cc1nnc(NC(=O)CSc2nc(C(C)C)ccc2C#N)s1`, for which the inhibition was 62.8% (active). Take `CCn1ccc(C(=O)Nc2sccc2C(=O)NC)n1`: the inhibition is 10.4% (inactive).

For the compound `CCOc1ccc(-c2c(C#N)c(N)nc(OC)c2C#N)cc1`, the inhibition was -17.1% (inactive).

`COc1ccc2oc(=O)c(S(=O)(=O)c3ccc(C)cc3)cc2c1`: the inhibition was 7.59% (inactive). Next, `N#Cc1cccc(-c2ccnc(Nc3ccc(N4CCOCC4)cc3)n2)c1`: -9.11% (inactive); `CC(C)[C@@H](CO)Nc1ccc2ncc(-c3ccccc3F)n2n1`: 57.3% (active).

With `COc1ccccc1N1CCN(CC(O)COc2ccc(C#N)cc2)CC1` (centres undefined), the inhibition is 0.33% (inactive).

Take `CCN(CC)CCCNCc1ccc(F)cc1Cl`: the inhibition is -3.24% (inactive). For the compound `COc1ccc(C2C=C(c3ccc(OC(F)F)cc3)Nc3ncnn32)cc1` (centres undefined), the inhibition was -77.6% (inactive). With `O=C(Nc1cccc(O)c1)c1ccc(C(=O)c2ccccc2)o1` the figure was 56.8% (active). Next, `CCN(CC)C(=O)C1CCCN(c2nc(NC3CC3)c3ncn(-c4ccccc4)c3n2)C1` (centres undefined): 9.83% (inactive); `COc1cccc(/C=C/C(=O)NCC(=O)O)c1OC`: -11.1% (inactive); `O=C(Cc1ccccc1)Nc1c(C(=O)N2CCCCCC2)cnn1-c1ccccc1`: -25.7% (inactive). In the case of `O=C(CSc1nc2ccccc2c(=O)n1-c1ccc(C(=O)N2CCOCC2)cc1)NCc1ccccc1Cl`, the inhibition was 5.25% (inactive). Regarding `Nc1cccc(-c2nc(NCCO)c3ncn(-c4ccccc4)c3n2)c1`, the inhibition was 31.7% (inactive). Regarding `Cc1sc(NC(=O)c2ccc(S(=O)(=O)N(C)c3ccccc3)cc2)c(C#N)c1C`, the inhibition is 3.35% (inactive). Next, `Cc1nc2c3ccccc3n3c(CCCC(=O)NCc4cccnc4)nnc3n2n1`: -0.28% (inactive); `CCOC(=O)c1cc(-c2nnc(-c3ccccc3)o2)c(C)nc1C`: -1.76% (inactive).

Take `CC1=NN(c2ccccc2)C(=O)C1N=Nc1c(C)n[nH]c1C` (centres undefined): the inhibition was 38.6% (active).

In the case of `COc1ccccc1CN1CCC2(CCC(CNC(=O)C(C)C)O2)CC1` (centres undefined), the inhibition is -13.5% (inactive). With `COc1ccccc1-n1nnc(C(=O)NC2CCCc3ccccc32)c1N` (centres undefined) the figure was 45.5% (active); with `O=C(NNc1nc(-c2cc3ccccc3oc2=O)cs1)c1ccccc1`, -15% (inactive).

`CCOc1cc2c(cc1OCC)N(CC)/C(=C\C=O)S2`: the inhibition is -11.6% (inactive).

Take `CN(C)c1ccc(-c2nc3ccc(C(=O)O)cc3s2)cc1`: the inhibition was 96.5% (active).

Regarding `COc1ccccc1N1CCN(C(=O)CSc2nc3ccccc3c(=O)n2Cc2cccs2)CC1`, the inhibition was -7.66% (inactive).

Take `O=C1OCC2=C1C(c1ccc([N+](=O)[O-])cc1)c1cc3c(cc1N2)OCO3` (centres undefined): the inhibition was 51.2% (active).

As to `O=C1CCCN1CCCNc1cc(-c2cccs2)ncn1`, the inhibition was -13.2% (inactive). With `COc1ccc(N2CC(CNC(=O)c3cccs3)CC2=O)cc1` (centres undefined) the figure was 6.17% (inactive). For the compound `Cc1cccc(N2CC(O)=C(c3nc4ccccc4c(=O)[nH]3)C2=N)c1C`, the inhibition was 46.8% (active).

Consider `OC(COc1ccccc1CNCCN1CCCCC1)CN1CCc2ccccc2C1` (centres undefined), for which the inhibition is 2.84% (inactive). With `CC1=CN2C(=O)NC(C(F)(F)F)(C(F)(F)F)N=C2S1` the figure was -16.6% (inactive); with `Cn1nnc2c(N3CCN(CC(=O)Nc4ccccc4F)CC3)ncnc21`, 3.56% (inactive). Regarding `Cc1ccc(-c2nc(CSCC(=O)NC3CCN(Cc4ccccc4)CC3)c(C)o2)cc1`, the inhibition was 33.9% (active). With `N#Cc1c(NC(=O)c2cc([N+](=O)[O-])nn2Cc2ccccc2)sc2c1CCC2` the figure was 2.14% (inactive).

Take `Cn1c(SCC(=O)N2CCCCCC2)nnc1-c1ccncc1`: the inhibition is 5.85% (inactive). Next, `COc1ccc(N2CCN(C(CNC(=O)c3cccs3)c3ccc4c(c3)OCO4)CC2)cc1` (centres undefined): -22.3% (inactive); `O=C(NCC1CCCN(Cc2cccn2-c2ncccn2)C1)c1n[nH]c2ccccc12` (centres undefined): 33.7% (active). `Clc1ccc(-c2cc(NCCCn3ccnc3)ncn2)cc1`: the inhibition is -76.3% (inactive). For the compound `Cc1cc(NC(=O)c2ccccc2Br)ccc1O`, the inhibition is 77% (active).

Regarding `O=C(Cc1cccc2ccccc12)N/N=C/c1cccnc1`, the inhibition is 3.15% (inactive). On to `Cc1nc2sccn2c1C(=O)NCc1cccc(Cl)c1`, for which the inhibition was 12.9% (inactive). With `Cc1csc(NC(=O)/C=C/c2ccc(F)cc2)n1` the figure was -40.2% (inactive). With `CCC(CO)Nc1ccc2ncc(-c3cccc(F)c3)n2n1` (centres undefined) the figure was 5.85% (inactive). Next, `CCOC(=O)c1cnc2nc(NCc3cccc(OC)c3)[nH]n2c1=O`: 3.92% (inactive); `CSc1sc(SC)c(CO)c1CO`: -4.01% (inactive); `CCC/C=N/NC(=O)c1cc(OC)c(OC)c(OC)c1`: 59.2% (active). As for `COC(=O)c1cc2occc2n1CC(=O)N(C)c1ccccc1`, the inhibition was 4.95% (inactive). With `COc1ccc(C2=N/C(=C\c3cc(OC)c(OC)c(OC)c3)C(=O)O2)c(Cl)c1` the figure was -1.56% (inactive). Turning to `NC(=O)c1c(NC(=O)c2ccc(Br)o2)sc2c1CCCC2`, the inhibition was 3.19% (inactive). Regarding `CCn1c(CNc2c(C)cccc2C)nnc1SCC(N)=O`, the inhibition is -2.12% (inactive). For the compound `COc1cc(-c2cnn3c(N4CCOCC4)ccnc23)cc(OC)c1OC`, the inhibition was 76.6% (active).

For the origin of these results see PubChem BioAssay AID1259422 (The Scripps Research Institute Molecular Screening Center, 2018).
